From PubChem BioAssay
Compounds with a hit are over-represented: about 3.6% of the library has one in this group of screens.
TSG101-PTAP inh – TSG101-PTAP interaction inhibition, HIV-1 budding; Q99816; Fluorescence polarization, FITC-PTAP peptide/Tsg101, 20 min; Potency, µM (top dose mostly 115 µM), actives largely listed as inhibitors; 44,000 tested, under 10 active; AID 1347069; also: potency is read from the fitted curve at half-maximal effect; 0% is about no effect
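Read-out is FITC fluorescence polarization. Compounds were added to Tsg101 binding domain (10 uM final), then FITC-PTAP peptide (50 nM final), 20 min at r.t. Total S+P intensity flags fluorescent compounds.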
GALC G270D up – galactocerebrosidase G270D activity enhancement, cell-based; P54803; 145M-Twi-hGALC-G270D cells (Twitcher mouse brain line with human GALC G270D), HMU-beta-Gal fluorescence, 48 h; Potency, µM (doses to about 57.5 µM), usual class: activators; hit rate 0.1% among 45,000; AID 1159614; also: potency is read from the fitted curve at half-maximal effect; 0% is about no effect; nearly all actives have a fitted effect of over 65% in size
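Fluorogenic HMU-b-Gal hydrolysis (0.1 mM final, pH 5.2 citrate-phosphate with 1 mg/mL sodium taurocholate; carbonate stop buffer) measures mutant GALC activity after compound treatment of live 145M-Twi Twitcher brain cells stably carrying human GALC-G270D, with wild-type GALC line alongside; activation sought.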
GALK inhibitor – inhibitors of human galactokinase (GALK). 44,000 tested, under 10 active. Potency, µM (doses to about 57.5 µM), inactives show at the highest dose activity, negative = inhibition, usual class: inhibitors. recombinant GALK, Kinase-Glo ATP luminescence, 1 h. P51570. AID 1347072;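 also: plate controls were full GALK reaction for no effect and reaction lacking GALK for full effect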
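5 nM GALK with 35 µM ATP and 100 µM galactose in HEPES pH 8.0, MgCl2, NaCl, DTT, BSA; 1 h RT reaction, remaining ATP detected by Kinase-Glo Plus luminescence after 10 min; qHTS concentration series.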
B2AR arrestin ag – beta-arrestin recruitment by human beta2-adrenergic receptor ligands. Potency, µM (titrated, usually from 46.1 µM), usual class: activators. 44,000 tested, under 10 active. P07550. HTLA Tango cells, beta-arrestin recruitment, luciferase luminescence, 18 h;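 also: potency is read from the fitted curve at half-maximal effect; 0% = DMSO and full agonism = EC100 isoproterenol or metaproterenol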
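Receptor–beta-arrestin recruitment read by tTA-responsive luciferase: compound titrations (up to 46 µM) incubated 18 h with Tango cells, then luminescent substrate 15 min at room temperature. Concentration-response fits classified by r2, efficacy and activity.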
GPR32 ag – activates human resolvin D1 receptor GPR32 | CHO-K1 GPR32 beta-arrestin PathHunter luminescence, 90 min; zero percent set by DMSO-only wells | activation, % at 76.9 µM | hit rate 2.5% among 48,000;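 active = activation of at least 60% and not above a set upper limit, about 1 call in 100 departs from these limits; inconclusive = activation of 40% to 60%, or above that upper limit; inactive = activation under 40%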; also: 0% is about no effect
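PathHunter enzyme-fragment complementation, CHO-K1 GPR32 stable line; 2,500 cells/well, overnight attach; cpd 90 min 37 °C 5% CO2; detection reagent 1 h RT; chemiluminescence. DMSO = EC0.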
NTMT1 inhibitor – inhibitors of human N-terminal methyltransferase NTMT1; NTMT1 MTase-Glo SAH luminescence, purified enzyme; Potency, µM (series often up to 114 µM), without a hit: at the top dose activity change, negative = inhibition, usual class: inhibitors; hit rate 2.5% among 59,000;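 also: potency is read from the fitted curve at half-maximal effect; plate controls were DMSO vehicle for no effect and no enzyme for full effect; nearly all actives have a fitted effect of over 65% in size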
Sfp qHTS opt – inhibits purified B. subtilis Sfp PPTase | hit rate 78% among 230 | purified Sfp PPTase enzyme activity, qHTS | AID 540350 | Potency, µM (top dose mostly 114 µM), without a hit: top-dose activity change, negative = inhibition, hits mostly inhibitors | shares compounds with NTMT1 inhibitor
HM489 growth – B. subtilis HM489 growth inhibition; shares compounds with NTMT1 inhibitor; B. subtilis HM489 (acpS-) growth, BacTiter-Glo, 5 h; Potency, µM (titrated, usually from 114 µM), inactives show at the highest dose activity change, negative = inhibition, most hits filed as inhibitors; hit rate 50% among 220
Sfp gel opt – inhibits B. subtilis Sfp PPTase in gel assay. hit rate 54% among 220. AID 540355. Potency, µM (highest dose often 250 µM), without a hit: at the highest dose activity change, negative = inhibition, most hits filed as inhibitors. shares compounds with NTMT1 inhibitor. purified Sfp PPTase, gel-based product detection
Sfp gel – Sfp phosphopantetheinyl transferase inhibition, gel detection. shares compounds with NTMT1 inhibitor. purified Sfp PPTase, gel-based product detection. Potency, µM (doses to about 250 µM), for the others: top-dose activity change, negative = inhibition, most hits filed as inhibitors. hit rate 90% among 45. AID 602362
Sfp inh SAR2 – Sfp phosphopantetheinyl transferase inhibition, SAR round 2. hit rate 87% among 230. Potency, µM (highest dose often 57.1 µM), for the others: at the highest dose activity change, negative = inhibition, usual class: inhibitors. purified Sfp enzyme, PPTase activity, qHTS. AID 602370. shares compounds with NTMT1 inhibitor
hGST A1-1 inh – inhibits hGST A1-1 in Sfp inhibitor counter-screen. shares compounds with NTMT1 inhibitor. hGST A1-1 enzyme activity counter-screen, qHTS. Potency, µM (doses to about 114 µM), without a hit: top-dose activity change, negative = inhibition, hits mostly inhibitors. 55 tested, under 10 active. AID 602391
HSD17B4 inh – inhibits human HSD17B4, off-target for HPGD inhibitors; shares compounds with NTMT1 inhibitor; purified HSD17B4, estradiol/NAD+, NADH fluorescence; Potency, µM (top dose mostly 57.1 µM), for the others: top-dose activity change, negative = inhibition, actives largely listed as inhibitors; hit rate 10% among 230; AID 743187
ALDH1A1 counter – inhibits human ALDH1A1, off-target for HPGD inhibitors. shares compounds with NTMT1 inhibitor. recombinant ALDH1A1, NADH fluorescence, propionaldehyde/NAD+. Potency, µM (top dose mostly 57.1 µM), for inactives: top-dose activity change, negative = inhibition, actives largely listed as inhibitors. hit rate 93% among 230. AID 743195
Target sequence (P00352 whole entry, looked up): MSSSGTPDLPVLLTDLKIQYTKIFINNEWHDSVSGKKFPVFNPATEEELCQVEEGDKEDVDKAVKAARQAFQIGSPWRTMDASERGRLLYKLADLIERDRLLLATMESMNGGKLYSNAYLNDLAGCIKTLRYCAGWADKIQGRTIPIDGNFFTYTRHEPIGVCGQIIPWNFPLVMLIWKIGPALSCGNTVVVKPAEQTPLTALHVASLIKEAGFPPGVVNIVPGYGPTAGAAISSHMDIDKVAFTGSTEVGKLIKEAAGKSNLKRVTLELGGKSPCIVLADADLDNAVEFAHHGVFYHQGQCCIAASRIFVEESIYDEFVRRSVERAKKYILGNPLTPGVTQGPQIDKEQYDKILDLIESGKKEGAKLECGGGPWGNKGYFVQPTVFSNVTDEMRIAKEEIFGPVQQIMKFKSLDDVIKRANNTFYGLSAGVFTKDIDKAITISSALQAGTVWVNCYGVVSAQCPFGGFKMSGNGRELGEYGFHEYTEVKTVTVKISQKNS
NNMT counter – counter-screen for NTMT1 inhibitors: human NNMT inhibition. AID 1645878. shares compounds with NTMT1 inhibitor. NNMT MTase-Glo luminescence, SAH detection. hit rate 10% among 120. Potency, µM (top dose mostly 57.1 µM), inactives show top-dose activity, negative = inhibition, usual class: inhibitors
Target sequence (P40261 whole entry, looked up): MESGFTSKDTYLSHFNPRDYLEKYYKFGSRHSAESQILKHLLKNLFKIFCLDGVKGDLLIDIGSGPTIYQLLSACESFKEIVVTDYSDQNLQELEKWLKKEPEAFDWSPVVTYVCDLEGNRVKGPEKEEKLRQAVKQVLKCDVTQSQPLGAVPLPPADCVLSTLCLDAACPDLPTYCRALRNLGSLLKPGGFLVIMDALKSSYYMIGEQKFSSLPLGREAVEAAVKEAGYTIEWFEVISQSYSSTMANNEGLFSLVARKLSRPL
Numbers without * were called inactive; i = inactive; ? = inconclusive; / = no result shown; ! = a repeat was not active; [ ] = dose if it differs, or a comment. Unless noted, calls follow the shape of the dose curve; as a rule, active = well fitted curve in the direction sought with a large enough effect; inconclusive = small, poorly fitted or top-dose-only effect, or another doubt; inactive = no such curve, though single readings can be large; an effect the other way counts as inactive or inconclusive.

SMILES	TSG101-PTAP inh	GALC G270D up	GALK inhibitor	B2AR arrestin ag	GPR32 ag	NTMT1 inhibitor	Sfp qHTS opt	Sfp inh SAR2	HSD17B4 inh	ALDH1A1 counter	others
Cc1cc2c(cc1S(=O)(=O)NCc1ccccc1Cl)OCC(=O)N2	i	i	1.8%	i	3.3	-5.7%	/	/	/	/
N#Cc1cccnc1N1CCN(C(=O)c2cccc(Cc3n[nH]c(=O)c4ccccc34)c2)CC1	/	/	/	/	/	-1.9%	/	/	/	/
Cc1cc(N[S+](=O)([O-])c2ccc(NC(=O)Cc3ccc(Cl)c([N+](=O)[O-])c3)cc2)no1	/	/	/	/	/	17.5%	/	/	/	/
COc1ccc(NC(=O)CSc2nc3c(oc4ccccc43)c(=O)n2Cc2ccco2)cc1Cl	i	i	4.5%	i	-3.4	-4.9%	/	/	/	/
Cc1cc(C)nc(NC(=S)N2CC3CN(c4ccc(Cl)cc4C(F)(F)F)CC3C2)c1 (stereo not drawn)	/	/	/	/	/	?	0.257µM*	0.73µM*	-27.3%	8.57µM*	hGST A1-1 inh=?
COc1cccc(CNc2ccc(S(=O)(=O)Nc3ccc4ccccc4c3)cc2)c1O	/	/	/	/	/	15.5%[57.5 µM]	/	/	/	/
Cc1cc(C)nc(NC(=S)N2CCN(c3nccs3)CC2)c1	/	/	/	/	/	?	?	4.08µM*!	-15.1%	10.8µM*	HM489 growth=-27.0%;Sfp gel opt=20µM*!
Cc1cc(C)nc(NC(=S)N2CCN(c3ccc(Cl)c(Cl)c3)CC2)c1	/	/	/	/	/	-8.8%	2.1µM*	0.91µM*	-29.5%	8.57µM*	HM489 growth=5.91µM*;Sfp gel opt=12µM*;Sfp gel=3.02µM*;hGST A1-1 inh=?
Cn1c2ccccc2c2c(C(=O)N3CCN(c4cccc(C(F)(F)F)c4)CC3)cn(C3CCCCC3)c(=O)c21	i	i	3.8%	i	-30.2	-1.9%	/	/	/	/
Cc1cn(C[C@H](N)C(=O)O)c(=O)n(Cc2ccsc2C(=O)O)c1=O	/	/	/	/	/	3.4%[57.5 µM]	/	/	/	/
CC1=C(C(=O)Nc2ccccc2Cl)C(c2cccc(O)c2)n2ncnc2N1 (stereo not drawn)	i	i	4.0%	i	-4.6	0.6%	/	/	/	/
COc1ccc(NCc2cccn2-c2nnc(N3CCOCC3)s2)cc1OC	i	i	2.1%	i	15.7	-24.1%	/	/	/	/
Cc1ccnc(NC(=S)N2CCN(c3cccc(N(C)C)c3)CC2)c1	/	/	/	/	/	-25.1%	9.37µM*	5.76µM*	?	1.71µM*	HM489 growth=37.3µM*;Sfp gel opt=1.26µM*;Sfp gel=8.5µM*;hGST A1-1 inh=?
C[C@@H]1O[C@@H](O[C@@H]2[C@@H](O)[C@H](O[C@H]3[C@H](O[C@H]4CC[C@@]5(C)C(CC[C@]6(C)C5CC=C5[C@@H]7CC(C)(C)CC[C@]7(C(=O)O[C@@H]7O[C@H](CO)[C@@H](O)[C@H](O)[C@H]7O[C@@H]7O[C@@H](C)[C@H](O[C@@H]8O[C@@H](C)[C@H](O)[C@@H](O)[C@H]8O)[C@@H](O)[C@H]7O)CC[C@]56C)[C@@]4(C)CO)O[C@H](C(=O)O)[C@@H](O)[C@@H]3O)O[C@H](CO)[C@H]2O)[C@H](O)[C@H](O)[C@H]1O (stereo partly drawn)	/	/	/	/	/	6.4%[6.45 µM]	/	/	/	/
Cc1cc(C)nc(NC(=S)N2CCN(Cc3cccc(C(F)(F)F)c3)CC2)c1	/	/	/	/	/	/	6.63µM*	11.5µM*	-15.1%	12.1µM*	HM489 growth=?;Sfp gel opt=?
Cc1cc(C)nc(NC(=S)N2CCN(c3nsc4ccccc34)CC2)c1	/	/	/	/	/	?	3.73µM*	1.02µM*	-9.9%	21.5µM*	HM489 growth=?;Sfp gel opt=6.31µM*
NC(=O)[C@@H]1CC[C@H](c2ccc(OCc3ccccc3F)cc2)N1	/	/	/	/	/	3.4%[57.5 µM]	/	/	/	/
C#CCOc1ccc2c(c1)c(-c1ccc(C(C)C)cc1)nc(=O)n2C(C)C	/	/	/	/	/	-10.5%[57.5 µM]	/	/	/	/
Cc1cc(C)nc(NC(=S)N2CCN(c3ccc(C(=O)O)cc3)CC2)c1	/	/	/	/	/	?	9.37µM*	3.24µM*	?	21.5µM*	HM489 growth=-0.8%;Sfp gel opt=-56.0%
Cc1cc(C)nc(NC(=S)N2CCN(c3ccncc3)CC2)c1	/	/	/	/	/	?	?	3.24µM*	6.2%	30.4µM*	HM489 growth=-19.9%;Sfp gel opt=-6.2%
CC(C)(C)c1ccc(C(=O)Nc2ccc(-c3nc4ccccc4[nH]3)cc2)cc1	/	/	/	/	/	4.8%	/	/	/	/
Fc1ccc(-c2nc(CCCCSc3nnc(-c4cccc5ccccc45)o3)no2)cc1	/	/	/	/	/	4.4%	/	/	/	/
